# The full list was thinned out, with hits kept by preference.
# UDG counterscr: Primary qHTS assay for inhibitors of Activation Induced Cytidine Deaminase (AID): UDG Counterscreen signal; Uracil-DNA glycosylase; FRET deamination/UDG coupled assay, UDG read, 4 h; Potency, µM (doses to about 115 µM), for the others: top-dose activity change, negative = inhibition, hits mostly inhibitors; 91,000 tested, 0.14% active; also: potency is read from the fitted curve at half-maximal effect; % is scaled to controls: 0 for no effect and ±100 for the full control effect; nearly all actives have a fitted effect of over 65% in size
# DRV1 agonist: qHTS for Agonists of Human Resolvin D1 Receptor DRV1 | CHO-K1 GPR32 beta-arrestin PathHunter luminescence, 90 min; zero percent set by DMSO-only wells | 48,000 tested, 2.5% active | activation, % at 76.9 µM;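 active = activation of at least 60% and not above a set upper limit, about 1 call in 100 departs from these limits; inconclusive = activation of 40% to 60%, or above that upper limit; inactive = activation under 40%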; also: 0% is about no effect
# Target sequence (O75388 whole entry, looked up): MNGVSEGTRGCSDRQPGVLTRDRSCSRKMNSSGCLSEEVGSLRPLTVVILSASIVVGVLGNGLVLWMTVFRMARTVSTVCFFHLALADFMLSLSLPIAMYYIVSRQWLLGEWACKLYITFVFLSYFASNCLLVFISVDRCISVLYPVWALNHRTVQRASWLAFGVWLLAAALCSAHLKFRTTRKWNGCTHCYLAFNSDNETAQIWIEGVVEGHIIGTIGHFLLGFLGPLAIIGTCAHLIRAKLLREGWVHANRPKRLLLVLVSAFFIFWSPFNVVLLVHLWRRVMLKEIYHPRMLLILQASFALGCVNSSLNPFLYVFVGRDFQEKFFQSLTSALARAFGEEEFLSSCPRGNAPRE
#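 Step 1: seed CHO-K1 GPR32 beta-arrestin cells, 2,500/well, overnight at 37 °C. Step 2: add compounds, 90 min at 37 °C. Step 3: detection reagent, 1 h ambient, then luminescence.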
# AID inhibitor: Primary qHTS assay for inhibitors of Activation Induced Cytidine Deaminase (AID): AID signal | Single-stranded DNA cytosine deaminase (Homo sapiens), Q9GZX7 | 91,000 tested, 0.32% active | Potency, µM (highest dose often 115 µM), actives largely listed as inhibitors | AID deamination FRET fluorescence, UDG-coupled, 4 h | AID 1347428, 2020; also: potency is read from the fitted curve at half-maximal effect; % is scaled to controls: 0 for no effect and ±100 for the full control effect; nearly all actives have a fitted effect of over 25% in size
# Target sequence (Q9GZX7 whole entry, looked up): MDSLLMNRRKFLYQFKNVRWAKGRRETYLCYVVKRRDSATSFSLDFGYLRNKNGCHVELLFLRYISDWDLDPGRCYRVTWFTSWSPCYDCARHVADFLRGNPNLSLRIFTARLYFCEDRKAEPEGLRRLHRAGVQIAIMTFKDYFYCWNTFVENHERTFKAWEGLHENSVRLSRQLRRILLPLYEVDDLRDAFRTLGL
# Numbers without * were called inactive; i = inactive; ? = inconclusive; / = no result given; ! = not confirmed by another sample; [ ] = another dose, or the depositor's remark. Unless noted, calls follow the shape of the dose curve; as a rule, active = well fitted curve in the direction sought with a large enough effect; inconclusive = small, poorly fitted or top-dose-only effect, or another doubt; inactive = no such curve, though single readings can be large; an effect the other way counts as inactive or inconclusive.
SMILES,UDG counterscr,DRV1 agonist,AID inhibitor
Cn1c(=O)c2c(nc(NCCc3ccccc3)n2Cc2ccc(Cl)cc2)n(C)c1=O,-3.9%,72.7*,?
O=c1c(NCCc2ccc(Cl)cc2)nccn1-c1ccccc1,51.8%,91.1*,i
O=C1c2ccccc2-c2onc3c(N4CCN(C5CCCCC5)CC4)cc(NCCO)c1c23,-4.4%,-13.0,i
COc1ccc(OCc2nc3ccccc3n2Cc2ccc(C(C)(C)C)cc2)cc1,-24.8%,-8.1,?
CCOc1ccc(CNC(=O)Cn2ccc3cc(S(=O)(=O)N4CCCCC4)ccc32)cc1,-18.8%[57.5 µM],77.4*,i
Cc1cc(C)cc(NC(=O)C2CC(=O)N(c3ccccc3)C2)c1 (configuration not stated),10.2%,118.1*,i
COc1cc2c(=O)c(S(=O)(=O)c3ccc(C)cc3)cn(Cc3cccc(C)c3)c2cc1OC,-19.3%,-2.6,39.8µM*
CC(C)(Oc1ccc(F)cc1F)C(=O)Nc1cc(C(C)(C)C)on1,1.0%,/,i
CCOc1ccc(CNCc2c(C(=O)O)n(Cc3ccc(OC)cc3)c3ccccc23)cc1,19.3%,5.0,i
CCn1cc(C(=O)N2CCN(c3cccc(C)c3C)CC2)c2cc(OC)c(OC)cc2c1=O,-10.2%,75.8*,i
CCCn1nc(C(=O)Nc2nc(-c3cc(OC)ccc3OC)cs2)c2ccccc2c1=O,7.7%,/,i
Cc1cccc(NC(=O)CSc2nc3ccc(NC(=O)c4cccs4)cc3s2)c1,-0.5%,64.3*,i
O=c1sc2c(s1)SC1CCCCCCCCCCC1S2 (configuration not stated),-5.8%,/,i
CCOc1ccccc1C(=O)Nc1ccc2nc(N(CC)CC)cc(C)c2c1,6.3%,-10.5,i
COc1ccc(OC(=O)c2cnccn2)cc1,-8.1%,/,i
CCOC(=O)C1C(=O)C=C(c2ccc(F)cc2)CC1c1ccc(C(C)C)cc1 (configuration not stated),-5.1%,/,i
O=C(C1COc2ccccc2O1)N1CCN(c2nc3ccc(F)cc3s2)CC1 (configuration not stated),6.4%,-15.2,i
O=C(COc1ccccc1Cl)Nc1ccc2nc(SCC(=O)N3CCOCC3)sc2c1,7.4%[57.5 µM],3.3,i
OCc1cnc(SCc2ccccc2F)n1Cc1ccc(F)cc1,-1.7%,93.9*,i
N#CC(Cc1ccccc1CO)c1nc2ccccc2s1 (configuration not stated),0.4%,/,i
COc1ccc(-c2nc3ccccc3c(C(=O)O)c2C)cc1,-3.4%,/,i
Cc1cc(SCC2CCCCO2)nc2ccccc12 (configuration not stated),2.3%,/,i
Cn1c(=O)ccn(CC(=O)Nc2nc(C3CC3)cs2)c1=O,0.3%,/,i
CCn1cc(C(=O)N2CCN(c3cccc(C(F)(F)F)c3)CC2)c2cc(OC)c(OC)cc2c1=O,-9.7%,18.1,i
CCOc1ccc(N(C)S(=O)(=O)c2ccc3[nH]cc(C(=O)NCc4ccccc4)c(=O)c3c2)cc1,-11.3%,0.1,i
SMILES,UDG counterscr,DRV1 agonist,AID inhibitor
COc1cc(/C=C(/C#N)C(=O)Nc2ccccc2C(F)(F)F)ccc1OCc1ccc(F)cc1,2.2%,/,i
Cc1cccc(C)c1OCCCN,0.7%,/,i
N#Cc1cccnc1SCc1cccc(C(F)(F)F)c1,-14.5%,/,i
CC(=O)Nc1ccc(S(=O)(=O)NCC2CCC(C(=O)NCc3ccccc3)CC2)cc1 (configuration not stated),-10.4%[57.5 µM],98.8*,i
Cc1cc(OS(C)(=O)=O)cc2c1C(=O)/C(=C/c1ccccc1F)O2,-9.0%,/,i
Cc1ccc(C)c(-c2csc(Nc3ccc(S(=O)(=O)Nc4nc(C)cc(C)n4)cc3)n2)c1,89.1µM*,/,?
COc1cc(NC(=O)c2ccc(C)cc2)ccc1NC(=O)c1cc2ccccc2o1,51.8%,-2.5,i
Clc1cccc(-n2ncc3c(NC4CCCCC4)ncnc32)c1,?,108.5*,?
CCOC(=O)c1c(C)oc2nc(C)nc(NC(C)c3ccccc3)c12 (configuration not stated),-14.9%,1.0,79.4µM*
C=CC[N+]1(CC2C(C)C=C(C)CC2C)CCCCC1 (configuration not stated),-5.7%,/,i
CCC(C)C(=O)OC(C(=O)NC(N)=O)C(C)C (configuration not stated),-4.3%,/,i
CC(C(=O)N(C)CC(=O)Nc1ccccc1C(F)(F)F)N1CCN(c2cccc(Cl)c2)CC1 (configuration not stated),1.8%,/,i
COc1ccc(NC(=O)c2ccco2)cc1NC(=O)COc1ccccc1Cl,2.6%,64.3*,i
CCCOc1ccc(-c2cc(C(F)(F)F)c(C#N)c(SCCC(=O)O)n2)cc1,-21.4%,21.4,79.4µM*
CC(Sc1ccc(F)cc1F)C(N)=O (configuration not stated),-3.0%,/,i
CCCCCCCCSCC(N)=O,2.3%,/,i
CC(NC(=O)CSc1nc(-c2cccc(Cl)c2)nc2cc(=O)[nH]n12)c1nc2ccccc2n1C (configuration not stated),10.5%,68.7*,i
N#Cc1ccc(/C=N/Nc2c(Cl)cc(Cl)cc2Cl)cc1,8.9%,/,i
CCN(CC)c1cc(C)c2cc(NC(=O)c3cccc(OC)c3)ccc2n1,-17.7%,35.9,79.4µM*
O=C(CSc1cn(CCNC(=O)c2ccccc2F)c2ccccc12)Nc1ccc(F)cc1,-0.9%,91.1*,i
Cc1cccc(N2CCN(C(=O)CCS(=O)(=O)c3ccc4c(c3)CC(=O)N4C)CC2C)c1 (configuration not stated),79.4µM*,-1.2,i
Cc1cc(C)cc(OCCN(C)C(=O)c2cc(=O)[nH]c3ccccc23)c1,-3.1%,/,i
Cc1ccc(NC(CNS(=O)(=O)c2ccc(Cl)cc2)c2ccccc2)cc1 (configuration not stated),-22.3%,45.3,i
Cc1ccccc1C1/C(=C(\O)c2ccccc2F)C(=O)C(=O)N1c1ccc(CC(=O)O)cc1 (configuration not stated),2.8%,/,i
CCCCNc1nc2c(c(=O)[nH]c(=O)n2C)n1Cc1cccc(C)c1,6.4%,/,i
SMILES,UDG counterscr,DRV1 agonist,AID inhibitor
O=C(CCCCn1c(=O)[nH]c2ccsc2c1=O)N1CCN(c2cccc(Cl)c2)CC1,1.4%,71.9*,?
COc1cc2c(c(OC)c1OC)-c1ccc(NCCO)c(=O)cc1[C@@H](NC(C)=O)CC2,11.3%,/,i
Cc1cc(C)c(Cn2c(CCNC(=O)c3ccco3)nc3ccccc32)c(C)c1,?,68.2*,?
COc1cccc(Cn2c(=O)cc(C)c3c(C)nn(C)c32)c1,-6.0%,79.3*,?
CCN(CC)S(=O)(=O)c1c(C)n[nH]c1C,1.2%,/,i
O=C(NCc1ccc(Cl)cc1)C1CCC(CNS(=O)(=O)c2ccccc2)CC1 (configuration not stated),-7.2%[57.5 µM],83.0*,?
COc1ccc(NC(=O)CSc2nnc(-c3ccc(C)cc3)o2)cc1,5.3%,-6.9,i
CCCCN(CC)C(=O)C1CCC(CNS(=O)(=O)c2cccc3nsnc23)CC1 (configuration not stated),-17.2%[57.5 µM],67.6*,i
CCCCNC(=S)NN=C1CCCCCC1,-0.5%,/,i

# High-throughput results as filed in PubChem BioAssay.
